Inconclusive results are not listed. A call without a number means that no potency is given here. Activity calls are given as the source filed them. Calls come from the whole dose curve; as a rule, active = well fitted curve in the direction sought with a large enough effect; inconclusive = small, poorly fitted or top-dose-only effect, or another doubt; inactive = no such curve, though single readings can be large; an effect the other way counts as inactive or inconclusive.
Columns and labels:
[1] = qHTS of pediatric cancer cell lines to identify multiple opportunities for drug repurposing: Primary screen for SJ-GBM2 cells (AID 1347091); conditions: SJ-GBM2 viability, CellTiter-Glo luminescence, 48 h; series mostly up to 46 µM; note: potency is the fitted concentration of half-maximal effect
How it was run: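 Cell viability, CellTiter-Glo luminescence; 500-1,000 cells/well, 8- or 11-point titration, 48 h compound exposure at 37 degrees C, 5% CO2. Controls: DMSO neutral, bortezomib 2.3 µM final as positive.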

[2] = qHTS of pediatric cancer cell lines to identify multiple opportunities for drug repurposing: Primary screen for SK-N-MC cells (AID 1347093); conditions: SK-N-MC viability, CellTiter-Glo luminescence, 48 h; series mostly up to 46 µM; note: potency is the fitted concentration of half-maximal effect
How it was run: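 Metabolically active cells were quantified by ATP-dependent luminescence (CellTiter-Glo, 15 min at room temperature) following 48 h treatment. Cells had been plated at 500-1,000 per well and settled for 5 h beforehand.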

[3] = qHTS of pediatric cancer cell lines to identify multiple opportunities for drug repurposing: Primary screen for Saos-2 cells (AID 1347097); conditions: Saos-2 viability, CellTiter-Glo ATP luminescence, 48 h; series mostly up to 46 µM; note: nearly all actives have a fitted effect of over 40% in size; note: potency is the fitted concentration of half-maximal effect
How it was run: (§1)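 Luminescence from CellTiter-Glo served as readout of metabolically active cells after 48 h compound exposure. Titrations: MIPE 11-point, from 0.78 nM; NPC 8-point, from 0.59 nM (final). Concentration-response curves came straight from the primary screen.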

[4] = qHTS of pediatric cancer cell lines to identify multiple opportunities for drug repurposing: Primary screen for SK-N-SH cells (AID 1347098); conditions: SK-N-SH viability, CellTiter-Glo luminescence, 48 h; series mostly up to 57 µM; note: nearly all actives have a fitted effect of over 65% in size; note: potency is the fitted concentration of half-maximal effect
How it was run: (§2)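 Cells (500-1,000/well) rested 5 h, then received compounds for 48 h; metabolically active cells were measured by CellTiter-Glo luminescence. Final concentrations spanned up to 46 µM (MIPE, 11-point) or 0.59 nM-46 µM (NPC, 8-point) in primary screens, 11-point in follow-ups.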

[5] = qHTS of pediatric cancer cell lines to identify multiple opportunities for drug repurposing: Primary screen for NB1643 cells (AID 1347099); conditions: NB1643 neuroblastoma viability, CellTiter-Glo luminescence, 48 h; series mostly up to 46 µM; note: nearly all actives have a fitted effect of over 50% in size; note: potency is the fitted concentration of half-maximal effect
How it was run: as §1

[6] = qHTS of pediatric cancer cell lines to identify multiple opportunities for drug repurposing: Primary screen for OHS-50 cells (AID 1347103); conditions: OHS-50 osteosarcoma viability, CellTiter-Glo luminescence, 48 h; series mostly up to 57.3 µM; note: nearly all actives have a fitted effect of over 40% in size; note: potency is the fitted concentration of half-maximal effect
How it was run: as §2

[7] = qHTS of pediatric cancer cell lines to identify multiple opportunities for drug repurposing: Primary screen for RD cells (AID 1347104); conditions: RD rhabdomyosarcoma viability, CellTiter-Glo luminescence, 48 h; series mostly up to 46 µM; note: nearly all actives have a fitted effect of over 55% in size; note: potency is the fitted concentration of half-maximal effect
How it was run: as §1

[8] = qHTS of pediatric cancer cell lines to identify multiple opportunities for drug repurposing: Primary screen for Rh41 cells (AID 1347108); conditions: Rh41 rhabdomyosarcoma viability, CellTiter-Glo luminescence, 48 h; series mostly up to 46 µM;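 note: luminescence drop marks cytotoxic hits; nearly all actives have a fitted effect of over 70% in size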
How it was run: as §1

[9] = qHTS of pediatric cancer cell lines to identify multiple opportunities for drug repurposing: Primary screen for U-2 OS cells (AID 1347096); conditions: U-2 OS viability, CellTiter-Glo luminescence, 48 h; series mostly up to 46 µM; note: nearly all actives have a fitted effect of over 50% in size
How it was run: as §2

[10] = qHTS of pediatric cancer cell lines to identify multiple opportunities for drug repurposing: Primary screen for BT-12 cells (AID 1347101); conditions: BT-12 viability, CellTiter-Glo luminescence, 48 h; series mostly up to 57.3 µM; note: nearly all actives have a fitted effect of over 25% in size; note: potency is the fitted concentration of half-maximal effect
How it was run: as §2

[11] = qHTS of pediatric cancer cell lines to identify multiple opportunities for drug repurposing: Primary screen for Rh18 cells (AID 1347102); conditions: Rh18 rhabdomyosarcoma viability, CellTiter-Glo luminescence, 48 h; series mostly up to 46 µM; note: nearly all actives have a fitted effect of over 65% in size; note: potency is the fitted concentration of half-maximal effect
How it was run: as §2

[12] = qHTS of pediatric cancer cell lines to identify multiple opportunities for drug repurposing: Primary screen for MG 63 (6-TG R) cells (AID 1347105); conditions: MG 63 (6-TG R) viability, CellTiter-Glo, 48 h; series mostly up to 46 µM; note: nearly all actives have a fitted effect of over 50% in size
How it was run: as §1

[13] = qHTS of pediatric cancer cell lines to identify multiple opportunities for drug repurposing: Primary screen for control Hh wild type fibroblast cells (AID 1347106); conditions: Hh wild-type fibroblast viability, CellTiter-Glo luminescence, 48 h; series mostly up to 46 µM;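 note: a drop in luminescence marks cytotoxicity and a rise apparent proliferation; nearly all actives have a fitted effect of over 55% in size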
How it was run: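 Cells (500-1,000/well) in growth media were settled 5 h at 37 degrees C, then given compounds for 48 h. Viability was read as CellTiter-Glo luminescence. Primary runs used MIPE at 11 points (0.78 nM-46 µM) and NPC at 8 points (0.59 nM-46 µM); follow-ups used 11 points.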

[14] = qHTS of pediatric cancer cell lines to identify multiple opportunities for drug repurposing: Primary screen for Rh30 cells (AID 1347107); conditions: Rh30 rhabdomyosarcoma viability, CellTiter-Glo luminescence, 48 h; series mostly up to 46 µM; note: nearly all actives have a fitted effect of over 75% in size
How it was run: as §2

[15] = qHTS of pediatric cancer cell lines to identify multiple opportunities for drug repurposing: Primary screen for BT-37 cells (AID 1347094); conditions: BT-37 viability, CellTiter-Glo luminescence, 48 h; series mostly up to 57.3 µM
How it was run: as §1

[16] = qHTS of pediatric cancer cell lines to identify multiple opportunities for drug repurposing: Primary screen for NB-EBc1 cells (AID 1347095); conditions: NB-EBc1 neuroblastoma viability, CellTiter-Glo luminescence, 48 h; series mostly up to 46 µM
How it was run: as §1

[17] = qHTS of pediatric cancer cell lines to identify multiple opportunities for drug repurposing: Primary screen for LAN-5 cells (AID 1347100); conditions: LAN-5 neuroblastoma viability, CellTiter-Glo luminescence, 48 h; series mostly up to 46 µM
How it was run: as §2

[18] = qHTS of pediatric cancer cell lines to identify multiple opportunities for drug repurposing: Confirmatory screen for NB1643 cells (AID 1347109); conditions: NB1643 neuroblastoma cell viability; series mostly up to 45.9 µM; note: nearly all actives have a fitted effect of over 45% in size
How it was run: as §2

[19] = qHTS of pediatric cancer cell lines to identify multiple opportunities for drug repurposing: Confirmatory screen for A673 cells (AID 1347110); conditions: A673 Ewing sarcoma cell viability; series mostly up to 45.9 µM;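 note: cells exposed to compound for 48 h before the viability read; nearly all actives have a fitted effect of over 65% in size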
How it was run: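 A673 cells seeded at 500-1,000 cells/well, rested 5 h, then dosed; primary MIPE 11-point (0.78 nM to 46 µM), NPC (0.59 nM to 46 µM); confirmatory 11-point. CellTiter-Glo luminescence after 48 h.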

Structure (SMILES) | Potency [1] | Potency [2] | Potency [3] | Potency [4] | Potency [5] | Potency [6] | Potency [7] | Potency [8] | Potency [9] | Potency [10] | Potency [11] | Potency [12] | Potency [13] | Potency [14] | Potency [15] | Potency [16] | Potency [17] | Potency [18] | Potency [19]
CCCS(=O)(=O)Nc1ccc(F)c(C(=O)c2c[nH]c3ncc(Cl)cc23)c1F | 10.5 µM (active) | 4.18 µM (active) | 11.8 µM (active) | 19.2 µM (active) | 20.9 µM (active) | 13.7 µM (active) | 18.7 µM (active) | inactive | – | – | – | – | – | – | – | – | – | – | –
CN[C@@H](C)C(=O)N[C@H]1CCCC[C@H]2CC[C@@H](C(=O)N[C@@H](c3ccccc3)c3cn(CCCCc4ccc(CCCCn5cc([C@@H](NC(=O)[C@@H]6CC[C@@H]7CCCC[C@H](NC(=O)[C@H](C)NC)C(=O)N76)c6ccccc6)nn5)cc4)nn3)N2C1=O | inactive | 6.62 µM (active) | – | – | inactive | – | – | – | inactive | 27.3 µM (active) | 14.8 µM (active) | inactive | inactive | – | – | – | – | – | –
COc1ccc(CCN2CCN(CCCc3ccccc3)CC2)cc1OC | inactive | 18.7 µM (active) | – | inactive | – | – | – | inactive | inactive | – | inactive | inactive | inactive | inactive | – | – | – | – | –
COc1ccc2nc(S(=O)Cc3ncc(C)c(OC)c3C)[nH]c2c1 (stereo not given) | inactive | – | inactive | inactive | – | – | inactive | inactive | inactive | – | inactive | inactive | inactive | inactive | inactive | inactive | inactive | – | –
NCCCC(N)(C(=O)O)C(F)F (stereo not given) | inactive | – | inactive | inactive | – | inactive | inactive | inactive | inactive | inactive | inactive | inactive | inactive | inactive | inactive | inactive | inactive | inactive | inactive

From PubChem BioAssay (NCATS)
